Results from PubChem BioAssay AID493231 (Broad Institute, 2011).
Measured potencies and affinities stand elsewhere.

What follows are compounds tested against Acyl-homoserine lactone acylase PvdQ (Pseudomonas aeruginosa (strain ATCC 15692 / DSM 22644 / CIP 104116 / JCM 14847 / LMG 12228 / 1C / PRS 101 / PAO1)) (UniProt Q9I194) (assay: P. aeruginosa PvdQ acylase inhibitors, dose response, biochemical, fluorescence, plate reader and imaging, cherry-picks (AID 493231;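 further: 0% = neutral control wells and -100% = reference inhibitor wells; more negative values mean stronger inhibition of the acylase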)). Settings: purified PvdQ acylase, fluorogenic substrate; series mostly up to 10 µM; activity change, negative = inhibition: at the top concentration; call rule not given here.
Sequence of Acyl-homoserine lactone acylase PvdQ (Pseudomonas aeruginosa (strain ATCC 15692 / DSM 22644 / CIP 104116 / JCM 14847 / LMG 12228 / 1C / PRS 101 / PAO1)) (Q9I194 whole entry, looked up): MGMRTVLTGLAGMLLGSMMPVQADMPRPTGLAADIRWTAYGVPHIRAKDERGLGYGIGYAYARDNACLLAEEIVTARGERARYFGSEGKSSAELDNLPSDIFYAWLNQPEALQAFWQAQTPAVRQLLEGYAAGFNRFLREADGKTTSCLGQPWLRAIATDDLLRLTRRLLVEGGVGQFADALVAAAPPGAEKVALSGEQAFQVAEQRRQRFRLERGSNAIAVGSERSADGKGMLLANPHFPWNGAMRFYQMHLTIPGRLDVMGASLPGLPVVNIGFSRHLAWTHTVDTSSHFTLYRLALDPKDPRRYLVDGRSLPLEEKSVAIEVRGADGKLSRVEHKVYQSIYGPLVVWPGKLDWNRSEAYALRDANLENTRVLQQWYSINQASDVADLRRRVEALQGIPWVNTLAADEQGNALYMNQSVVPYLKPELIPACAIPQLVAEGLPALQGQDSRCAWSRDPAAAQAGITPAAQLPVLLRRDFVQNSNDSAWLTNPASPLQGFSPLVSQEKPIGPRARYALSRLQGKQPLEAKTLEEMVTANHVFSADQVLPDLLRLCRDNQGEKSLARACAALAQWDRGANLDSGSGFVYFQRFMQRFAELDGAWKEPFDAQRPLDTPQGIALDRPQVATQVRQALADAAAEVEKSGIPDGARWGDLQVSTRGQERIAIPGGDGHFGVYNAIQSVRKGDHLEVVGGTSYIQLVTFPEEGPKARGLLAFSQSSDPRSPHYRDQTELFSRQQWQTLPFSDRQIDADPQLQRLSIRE

Activity change, negative = inhibition, inactive:
NC(=O)c1ncn([C@@H]2O[C@H](CNCc3ccc(-c4cc(C(F)(F)F)ccc4Cl)o3)[C@@H](O)[C@H]2O)n1 10.7 unspecified, Cn1c(=O)c2c(ncn2CC(=O)OCC(=O)NCc2ccc(Cl)cc2)n(C)c1=O 12.1 unspecified, Cn1nnnc1SCC(=O)NCCCc1ccccc1 13.1 unspecified, CCC(=O)N1N=C(c2ccc(C)o2)CC1c1ccc(N(C)C)cc1 (stereo unspecified) 4.82 unspecified, Cc1ccc(-c2nc(CN(C)Cc3cccc4cnccc34)c(C)o2)s1 -7.83 unspecified, COc1cccc(Nc2nc(Nc3ccc(Cl)c(C(=O)O)c3)nc(C)c2[N+](=O)[O-])c1 -0.579 unspecified, CC(C)CCN(CCC(C)C)C(CO)(CO)CO 2.29 unspecified, NC(=O)COC(=O)c1ccc(-c2ccccc2)cc1 -6.71 unspecified, COCCNC(=O)c1cc2nc(-c3ccccc3)cc(C)n2n1 3.65 unspecified, COc1ccc(NC(=O)C2CCCN(C(=O)NC3CCCCC3)C2)cc1OC (stereo unspecified) 6.32 unspecified, O=C(OCc1nc2ccccc2s1)c1ccc([N+](=O)[O-])o1 7.21 unspecified, Cc1cccc(Nc2nnc(SCC(=O)c3c(N)n(C4CC4)c(=O)[nH]c3=O)s2)c1 -7.02 unspecified, CCCCNc1c(C(=O)OCC)c(=O)[nH]c2ccccc12 3.06 unspecified, Cc1cc(=O)[nH]c(SCC(=O)Nc2ccc(Br)cn2)n1 6.43 unspecified, CCCc1nc2sc3ccccc3c(=O)c2c(=O)n1Cc1ccccc1 11 unspecified, COc1ccc(CCNC(=O)c2cccc(S(=O)(=O)N3CCc4ccccc4C3)c2)cc1 1.84 unspecified, CC1CCCCN1C(=O)CSc1nc2ccccc2[nH]1 (stereo unspecified) 5.53 unspecified, C(=C\c1nnc(-c2cccs2)o1)/c1ccccc1 -18.1 unspecified, O=C(c1ccc(-c2ccccc2)cc1)C1CCCN(C(=O)c2cncs2)C1 (stereo unspecified) 8.65 unspecified, Cc1nn(S(=O)(=O)c2ccccc2)c(C)c1S(=O)(=O)N1CCOCC1 14.9 unspecified, O=C(/C=C/c1ccc(Cl)c([N+](=O)[O-])c1)c1ccc(O)cc1 -2.73 unspecified, Cc1ccc(SCC(=O)Nc2ccc(F)cc2[N+](=O)[O-])cc1C 12.6 unspecified, c1ccc(-c2cnc(C3CCCCC3)o2)cc1 -5.14 unspecified, CC(C)[N+]1=C2C=CC=CC=C2SC12C([N+](=O)[O-])=CC(=[N+]([O-])[O-])C=C2[N+](=O)[O-] (stereo unspecified) 4.33 unspecified, Cc1ccccc1NC(=O)Cn1nc(-c2ccccc2)nc1-c1ccccc1 2.91 unspecified, COC(=O)c1cc(S(=O)(=O)Nc2cccc(S(N)(=O)=O)c2)oc1C 7.02 unspecified, CCSc1ccc(-c2cccc([N+](=O)[O-])c2)nn1 -7.89 unspecified, Cc1ncc(CN2CCN(Cc3ccc(F)cc3)C(CCO)C2)s1 (stereo unspecified) 10.5 unspecified, CS(=O)(=O)c1ccc(Cl)c(NC(=O)COC(=O)c2ccc(F)cc2Cl)c1 7.09 unspecified, Cc1ccc(OCCn2cc(/C(N)=N/O)c3ccccc32)cc1C 27 unspecified, COc1ccccc1C1CCN(C(=O)C2CCCCC2)CC1 -96.5 unspecified, CCN1CCCC1CN(Cc1cc2ccc(C)cc2[nH]c1=O)C(=S)Nc1cccc(OC)c1 (stereo unspecified) 13.5 unspecified, CC[N+](CC)(CC)C/C=C/CN1CCCCC1 11.5 unspecified, N#Cc1cc([N+](=O)[O-])ccc1Oc1cccc(/C=N/NC(=O)c2ccc(Cl)cc2)c1 -3.43 unspecified, O=C(O)CC1S/C(=N/N=C/C=C/c2ccccc2)NC1=O (stereo unspecified) -7.29 unspecified, COc1ccc(-c2cc3ccccc3cn2)cc1 -0.188 unspecified
